Measurements from PubChem BioAssay (NCI).
About 83,000 compounds went through this panel and 20% of them were active in at least one assay; those are over-represented in the sample as a whole.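 Values shown are percent growth following 48 h exposure of cells in 96-well plates to a single concentration of compound; below 10 was considered active.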 Values without a mark were called inactive. Calls of active or inactive are those of the source.

test system: HL-60(TB) leukemia; test: NCI-60 one-dose screen, 48 h (100 = growth as untreated, 0 = no growth, -100 = all killed); settings: 10 µM unless noted

Compound | growth
CC[C@@H]1C(=O)N(C)c2cnc(Nc3ccc(C(=O)NC4CCC(N5CCN(CC6CC6)CC5)CC4)cc3OC)nc2N1C(C)C (some centres not stated) | -48.5% (active)
NC(=O)OCCn1cc(-c2nc(-c3c[nH]c4ncccc34)cs2)c2ccccc21 | 6.14% (active)
N#C/C(=C\c1ccc(Cl)cc1Cl)C(=O)Nc1ncc(Cc2ccc(Cl)c(Cl)c2)s1 | 98.8%
O=[N+]([O-])C1CC2C=CC1C2 (configuration not stated) | 97.6%
CCCC[n+]1c(/C=C\c2c(OC)cc(OC)cc2OC)ccc2ccccc21 | -58.8% (active)
COc1ccc(Cc2cnc(N)nc2N)cc1OC | 95.2%
Cc1ccc(/C=C2\COc3ccc(O)cc3C2=O)cc1 | -31.7% (active)
COc1cc(-c2cccc([N+](=O)[O-])c2)c(-c2nc(-c3ccccc3)c(-c3ccccc3)n2C2CC2)cc1OC | 9.63% (active)
COC(c1ccccc1)C(Br)C(=O)c1ccccc1 (configuration not stated) | 79.1%
CCOC(=O)c1ccc(Nc2ccnc(SCC(=O)c3ccc(C#N)cc3)n2)cc1 | 75.6%
CCCCCN(CCCCC)CCCNc1c2c(nc3ccc(Cl)cc13)CCCC2 | 48.8%
c1ccc(CP(Cc2ccccc2)c2ccccc2)cc1 | 84.2%
O=C1C=CC(=O)N1c1ccccc1N1C(=O)C=CC1=O | 31.7%
C=C1C(=O)O[C@H]2[C@H]1CC/C(COC(=O)c1ccc(Br)cc1)=C\CC[C@@]1(C)O[C@@H]21 | -45.6% (active)
COc1cc(C)cc(-c2c(-c3cc(N4CC(O)C4)nc(-c4cccnc4)n3)cnn2C)c1 | 105%
Nc1nc(Cl)c2c(C(F)(F)F)cn(CC3CCNCC3)c2n1 | 25.5%
CS(=O)(=O)c1ccc(-c2[nH]c3ccc(F)cc3c2/C=N/O)cc1 | 101%
CCCCCCCC(=O)SCC/C=C/[C@@H]1CC(=O)NCc2nc(co2)C2=N[C@@](C)(CS2)C(=O)N[C@@H](C(C)C)C(=O)O1 | 8.71% (active)
Cc1cccc(-n2c(C)nc3ccc(N4CCCNC4=O)cc3c2=O)c1 | 109%
CCCCCCCCNc1cc2c3c(c1)CCCN3CCC2 | -3.66% (active)
COc1cc(OC)cc(C2C(C#N)=C(N)Oc3c2ccc2ccc(O)cc32)c1 (configuration not stated) | -23.8% (active)
O=C1NC2(Nc3ccccc31)C(=O)Nc1c(Cl)cc(Cl)cc12 (configuration not stated) | 106%
O=c1c(CNc2ccc(S(=O)(=O)Nc3ncccn3)cc2)coc2ccccc12 | 93.2%
COc1ccc(NC(=O)c2sc3nc(C)c(C(O)c4ccc(OC)cc4)cc3c2N)cc1 (configuration not stated) | -59.5% (active)
COc1cc(/C=N/Nc2ccccc2F)cc(OC)c1OC | 90.1%
NCCn1cc(-c2nc(-c3c[nH]c4ncccc34)cs2)c2cc(Br)ccc21 | 51.1%
C=C(C)c1ccc(/C=N/NC(N)=S)cc1 | 147%
